# Laboratory results as given in PubChem BioAssay (NCI).
# Compounds without any hit were thinned out: in the full panel of roughly 79,000, 15% have a hit. A number with no mark means an inactive call. The source made the active and inactive calls. Rule as the data show it: active = growth inhibition above about 70%; inactive = the rest.
# Test: NCI Yeast Anticancer Drug Screen. Data for the cln2 rad14 strain (AID 165);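 also: 0% = growth equal to vehicle treated cultures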
# Details: S. cerevisiae cln2 rad14 strain, at 50.0 µM, active compounds read high
# Method: Growth inhibition of yeast strains with defined genetic alterations is measured as a screen for potential anti-cancer activity. Selected strains with alterations in DNA damage repair or cell cycle control were exposed to compounds and growth inhibition was measured relative to vehicle treated controls. The strain used in this assay is cln2 rad14
row,SMILES,growth inhibition
1,CC(=O)c1cccs1,-20.1%
2,Cc1ccc(C(C)C)c(OCC(=O)O)c1,8.65%
3,CN(C)c1ccc(O)c2c1CC1CC3C(N(C)C)C(=O)C(C(N)=O)=C(O)C3(O)C(=O)C1=C2O (stereo not given),18.4%
4,Nc1ccc2ccccc2c1-c1c(N)ccc2ccccc12,1.1%
5,CN(C)Cc1ccccn1,-5.75%
6,CC1(C)CC(=O)C=C(N)C1,14.2%
7,CC(C)(C)[Si](C)(C)OCC1OC(n2cnc3c(N)ncnc32)CC1OS(C)(=O)=O (stereo not given),-3.15%
8,Cc1cc2nc(C)c(C)nc2cc1C,7.75%
9,CCOC(=O)N[C@H]1CCc2cc(OC)c(OC)c(OC)c2-c2ccc(SC)c(=O)cc21,5.1%
10,CCCCCCCCNC(=O)C(C)C,-42.1%
11,O=c1n(CC2CO2)c(=O)n(CC2CO2)n1CC1CO1 (stereo not given),8.35%
12,CN(C)c1ccc2nc3ccc(=[N+](C)C)cc-3oc2c1,-250%
13,COc1ccc(C)cc1NC(=O)SC(C)C,-5.2%
14,NC(CO)(CO)c1ccccc1,20%
15,Cc1ccc(C)c(CCO)c1,-2.9%
16,COc1cc(N)c2ncccc2c1Cl,-0.05%
17,CC(=O)N(C)N=Nc1ccc(C)cc1,4%
18,C=C1SC(=Nc2c(C)cccc2C)N(c2nc(Cl)nc(Cl)n2)C12CCCCC2,19.1%
19,COc1ccc2c(c1)Nc1ccccc1S2,-1.6%
20,Cc1cccc(C)c1NC(=S)/N=C\c1c(O)[nH]c(=O)[nH]c1=O,-24.3%

row,SMILES,growth inhibition
1,CCOC(=O)c1cc(Cl)c(O)c(Cl)c1,11.7%
2,CC1=CC(=Nc2ccc(N(C)C)cc2)C=C(C)C1=O,-38.1%
3,O=C1C=C[C@H](O)[C@@]2(CO)O[C@@H]12,-6.1%
4,O=C(O)C1CCCN1C(=O)OCc1ccccc1 (stereo not given),-2.45%
5,CSc1nc2[nH]ncc2c(=O)[nH]1,-40.6%
6,CSCCC(NC(=O)C(Cl)Cl)C(=O)O (stereo not given),-49%
7,N#Cc1ccc(OC(=O)Nc2cc(Cl)cc(Cl)c2)cc1,12.9%
8,Oc1cc(O)c2c(c1)O[C@H](c1ccc(O)c(O)c1)[C@@H](O)C2,1.35%
9,CCOC(=O)c1ccc(C(C)(C)C)cc1,-45.5%
10,CCC(C)C1CCC(O)CC1 (stereo not given),21.5%
11,OCc1cccnc1,9.55%
12,Nc1cc2ccccc2c(O)c1O,20.7%
13,Cc1ccc(OC(=O)c2ccccc2)cc1,-6.75%
14,O=C(O)Cc1ccccn1,14.1%
15,N#CC1(O)CCCCC1,23.2%
16,CN(C)c1ncnc2c1cnn2C,-13.6%
17,CS(=O)CC(=N\O)/C(CS(C)=O)=N\O (stereo not given),-8.85%
18,Cc1cc(NC(=O)c2ccccc2)c(Cl)cc1N,-13.4%
19,Oc1cc2ccccc2c(-c2c(O)c(O)cc3ccccc23)c1O,83.6% (active)
20,CCOC(OCC)C(=O)c1ccccc1,9.2%
